In PubChem BioAssay (EPA / NIEHS):
Calls of active or inactive are those of the source. The calls were made as follows: active = hit-call score of the fitted dose curve at least 0.9, where 1 is the maximum; inactive = score below 0.9.

How the values were obtained:
[1] = biological target: Transcription factor E2F1 (Homo sapiens) (UniProt Q01094); experiment: ATG_E2F_CIS: Attagene CIS-FACTORIAL HepG2 Assay for human E2F Transcription Factor 1 (AID 2282935); conditions: HepG2 Attagene cis-reporter, E2F reporter RNA transcripts; actives raise or lower the signal
Chain of Transcription factor E2F1 (Homo sapiens) (Q01094 whole entry, looked up): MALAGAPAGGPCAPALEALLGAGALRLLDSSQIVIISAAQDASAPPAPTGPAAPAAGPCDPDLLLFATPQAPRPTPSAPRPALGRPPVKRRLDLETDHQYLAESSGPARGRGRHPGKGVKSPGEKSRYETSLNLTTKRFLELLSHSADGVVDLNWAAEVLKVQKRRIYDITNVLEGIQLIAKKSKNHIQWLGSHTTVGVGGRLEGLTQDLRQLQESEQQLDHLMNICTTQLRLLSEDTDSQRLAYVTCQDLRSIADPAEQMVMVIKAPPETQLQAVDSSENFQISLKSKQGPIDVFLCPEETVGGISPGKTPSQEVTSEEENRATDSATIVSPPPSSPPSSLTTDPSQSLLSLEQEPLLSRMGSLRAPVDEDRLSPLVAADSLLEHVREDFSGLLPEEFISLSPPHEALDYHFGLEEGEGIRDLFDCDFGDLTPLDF
In short: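 Total RNA from 24 h-treated, reporter-transfected HepG2 cells undergoes DNase I treatment, oligo(dT) reverse transcription, PCR and 6-FAM primer extension before capillary electrophoresis.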

[2] = ATG_E_Box_CIS: Attagene CIS-FACTORIAL HepG2 Assay for human Enhancer Box (E-box) (AID 2282936); conditions: HepG2 E-box cis-reporter transcription, actives raise or lower the signal
In short: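 DMSO served as negative control and baseline for bidirectional fitting. Human hepatoma HepG2 cells, transiently transfected with cis-reporter constructs, were dosed 24 h; reporter mRNA read by RT-PCR and capillary electrophoresis.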

[3] = ATG_M_61_CIS: Attagene CIS-FACTORIAL HepG2 Assay for M61 Transcription Factor (Internal Marker) (AID 2282937); conditions: HepG2 Attagene CIS-FACTORIAL M61 internal marker reporter; actives raise or lower the signal
In short: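 Transfect HepG2 with MRTUs; dose 24 h; isolate RNA; reverse-transcribe with DNase I treatment; PCR-amplify, FAM-label and cut with HpaI for 2 h at 37 C; resolve by CE. Bidirectional fitting against DMSO.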

[4] = ATG_EGR_CIS: Attagene CIS-FACTORIAL HepG2 Assay for human Early Growth Response 1 (EGR1) (AID 2282938); conditions: HepG2 Attagene CIS-FACTORIAL EGR reporter mRNA; actives raise or lower the signal
In short: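 After a 24 h treatment of transiently transfected HepG2 cells, total RNA was reverse-transcribed and reporter sequences PCR-amplified, labelled and run on capillary electrophoresis. Reporters sit under cis-regulatory promoters sensing endogenous factors.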

[5] = ATG_M_19_CIS: Attagene CIS-FACTORIAL HepG2 Assay for M19 Transcription Factor (Internal Marker) (AID 2282939); conditions: HepG2 Attagene CIS-FACTORIAL M19 internal marker reporter; actives raise or lower the signal
In short: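 HepG2 cells transiently transfected with cis-regulated multiplexed reporter units, dosed 24 h. Reporter mRNA quantified by RT-PCR and capillary electrophoresis; internal background marker fitted bidirectionally versus DMSO.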

[6] = ATG_ERE_CIS: Attagene CIS-FACTORIAL HepG2 Assay for Estrogen Response Element (ERE) (AID 2282940); conditions: HepG2 ERE cis-reporter, Attagene RNA transcript; actives raise or lower the signal
In short: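 HepG2 cells transiently transfected with multiplexed cis-element reporter units, measuring endogenous transcription factor activity; ERE reporter mRNA quantified after 24 h exposure by RT-PCR, fluorescent labelling, HpaI digestion and capillary electrophoresis. Bidirectional change versus DMSO.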

[7] = ATG_Ets_CIS: Attagene CIS-FACTORIAL HepG2 Assay for human Erythroblast Transformation Specific (ETS) (AID 2282941); conditions: HepG2 ETS cis-reporter transcription, actives raise or lower the signal
In short: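 HepG2 cells transfected with multiple cis-regulated reporter units measuring endogenous ETS-driven transcription, 24 h after dosing. Reporter mRNA quantified by RT-PCR with capillary electrophoresis; bidirectional fit relative to DMSO.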

[8] = biological target: Hepatocyte nuclear factor 3-beta (Homo sapiens) (UniProt Q9Y261); experiment: ATG_FoxA2_CIS: Attagene CIS-FACTORIAL HepG2 Assay for human Forkhead box A2 (FOXA2) (AID 2282942); conditions: HepG2 cis-reporter transcription factor activity, 24 h; actives raise or lower the signal
Chain of Hepatocyte nuclear factor 3-beta (Homo sapiens) (Q9Y261 whole entry, looked up): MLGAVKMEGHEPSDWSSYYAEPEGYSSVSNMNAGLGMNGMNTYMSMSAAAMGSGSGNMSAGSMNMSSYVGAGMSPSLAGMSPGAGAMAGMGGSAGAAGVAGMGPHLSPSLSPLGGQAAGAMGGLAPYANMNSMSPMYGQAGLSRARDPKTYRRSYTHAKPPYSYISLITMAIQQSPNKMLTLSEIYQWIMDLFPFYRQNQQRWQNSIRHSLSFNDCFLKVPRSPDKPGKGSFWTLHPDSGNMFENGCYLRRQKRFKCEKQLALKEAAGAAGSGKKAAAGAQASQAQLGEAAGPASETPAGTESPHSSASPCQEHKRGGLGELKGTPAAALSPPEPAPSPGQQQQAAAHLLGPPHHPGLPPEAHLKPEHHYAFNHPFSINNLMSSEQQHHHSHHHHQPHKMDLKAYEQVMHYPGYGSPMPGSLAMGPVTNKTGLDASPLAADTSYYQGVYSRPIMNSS
In short: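 24 h dosing of HepG2 bearing cis-reporter constructs; mRNA readout by RT-PCR/CE fluorescence; bidirectional fit, DMSO baseline.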

[9] = ATG_FoxO_CIS: Attagene CIS-FACTORIAL HepG2 Assay for human Forkhead box O (FoxO) (AID 2282943); conditions: HepG2 Attagene cis-reporter, FoxO element, mRNA; actives raise or lower the signal
In short: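 HepG2, transient MRTU transfection (cis element, endogenous TFs). Dose 24 h. TriZol RNA → oligo(dT) RT → PCR → 6-FAM primer extension → HpaI cut → CE. Gain/loss vs DMSO.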

[10] = ATG_GATA_CIS: Attagene CIS-FACTORIAL HepG2 Assay for human GATA Binding Protein (AID 2282944); conditions: HepG2 GATA cis-element reporter, Attagene multiplex mRNA; actives raise or lower the signal
In short: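 HepG2 cells transiently transfected with multiplexed cis-element reporter units measure endogenous GATA activity; after 24 h compound exposure, reporter mRNA quantified by RT-PCR and capillary electrophoresis. Changes fitted in both directions vs DMSO.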

Measured: AC50

C[Si](C)(C)N[Si](C)(C)C
inactive: all assays above

CCCCNS(=O)(=O)c1ccc(C)cc1
inactive: all assays above

[Cl][Sc]([Cl])[Cl]
not listed: [7]
inactive: all other assays above

CCCCc1ccc(Cl)cc1
inactive: all assays above

Cn1ccnc1
inactive: all assays above

CCOC(=O)OC(=O)OCC
not listed: [7]
inactive: all other assays above

O=S(=O)(O)c1ccc(Nc2nc(Nc3ccc(C=Cc4ccc(Nc5nc(Nc6ccc(S(=O)(=O)O)cc6)nc(N(CCO)CCO)n5)cc4S(=O)(=O)O)c(S(=O)(=O)O)c3)nc(N(CCO)CCO)n2)cc1
not listed: [7]
inactive: all other assays above

CC1OC(=O)C(C)OC1=O (stereo not given)
not listed: [7]
inactive: all other assays above

Cc1cc(=O)[nH]c(=O)[nH]1
not listed: [4]
inactive: all other assays above

O=C(Oc1ccccc1)c1ccccc1O
not listed: [6]
inactive: all other assays above

C=C(C)[C@@H]1CC=C(C)CC1
not listed: [6]
inactive: all other assays above

CC(=O)OC1CCCCC1C(C)(C)C (stereo not given)
not listed: [4]
inactive: all other assays above

CCC1(C)C(=O)N(Cl)C(=O)N1Cl (stereo not given)
active: [4] 34.5 µM | [9] 29.8 µM
not listed: [7]
inactive: all other assays above

Cc1c(C(=O)c2c[nH]n(C)c2=O)ccc(S(C)(=O)=O)c1C1=NOCC1
not listed: [6] | [7]
inactive: all other assays above

CCCCOCC(C)O (stereo not given)
not listed: [7]
inactive: all other assays above

Nc1cccc(N)n1
not listed: [6] | [7]
inactive: all other assays above

C=CCCCCCCCCO
not listed: [6]
inactive: all other assays above
